Our source for the outcome and AC50 values is PubChem BioAssay (EPA / NIEHS).

Several values for one entry are separate records, joined by “and”; a condition that tells them apart may be missing. Identical values can stand only once. Records with an inconclusive call do not appear. A structure can be active in one record and inactive in another. Activity calls are given as the source filed them. Rule for the calls: active = hit-call score of the fitted dose curve at least 0.9, where 1 is the maximum; inconclusive = response in the unintended direction; inactive = score below 0.9.

Assay [1] concerns the target Bile acid receptor (Homo sapiens) (UniProt Q96RI1). The assay can be described thus: NVS_NR_hFXR_Agonist: NovaScreen (NVS) Nuclear Receptor Binding Assay for human Farnesoid X Receptor Agonism (FXR) (AID 2283347). The method, boiled down:
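Agonist-mode FXR assay read by time-resolved FRET 1 h after compound addition, using isolated human receptor protein without cells. Duplicate 25 uM single-point primary screen, concentration series for confirmed actives; DMSO as baseline.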

Assay [2] concerns the target Estrogen receptor (Homo sapiens) (UniProt P03372). The assay can be described thus: NVS_NR_hER: NovaScreen (NVS) Nuclear Receptor Binding Assay for human Estrogen Receptor (ER) (AID 2283348). The method, boiled down:
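Radiodetection of ligand displacement in a lysate-based, cell-free format using MCF7 extracts, read at 18 hours. Duplicate 25 uM primary testing, then concentration series for actives.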

The target is the same in assay [3]. Briefly: OT_ER_ERaERa_1440: Odyssey Thera (OT) 24-hour HEK293T Protein-Complementation Assay for Estrogen Receptor-alpha/-alpha Homodimer (AID 2283349).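 Note: hits raise fluorescence above DMSO for agonists and antagonists alike.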 The method, boiled down: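 Stably transfected HEK293T; ERα LBD homodimer PCA. 24 h dosing, fluorescence intensity read, gain-of-signal vs DMSO.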
Assay [4] addresses Androgen Receptor/SRC-1 Co-activator, AR (gene 367) (UniProt P10275). Briefly: OT_AR_ARSRC1_0960: Odyssey Thera (OT) 16-hour HEK293T Protein-Complementation Assay for Androgen Receptor/SRC-1 Co-activator (AID 2283353).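 Note: actives raise the signal above DMSO so potency reflects increased AR and SRC-1 complex.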 The method, boiled down:
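Endpoint is gain-of-signal N/C fluorescence ratio in the 488 nm channel versus DMSO, from at least 400 cells per image, measured 16 h post-dosing. Cells: HEK293T stably carrying split-Venus AR/SRC-1 complementation constructs.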

For assay [5] the target is unchanged. The assay can be described thus: OT_AR_ARSRC1_0480: Odyssey Thera (OT) 8-hour HEK293T Protein-Complementation Assay for Androgen Receptor/SRC-1 Co-activator (AID 2283354).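 Note: hits raise the complementation signal above DMSO so AC50 marks enhancers.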 The method, boiled down:
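After 8 h dosing, stably expressing HEK293T cells with split-Venus AR/SRC-1 fusions were imaged (488, 635nm). The 488nm N/C ratio per image gave the endpoint, analysed in the positive direction against DMSO.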

Assay [6] deals with T1, Estrogen receptor (Homo sapiens) + Estrogen receptor beta (Homo sapiens) (UniProt P03372+Q92731). Briefly: OT_ER_ERaERb_1440: Odyssey Thera (OT) 24-hour HEK293T Protein-Complementation Assay for Estrogen Receptor-alpha/-beta Homodimer (AID 2283356).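 Note: heteromer of ER alpha and ER beta binding domains; hits raise reporter fluorescence and both agonists and antagonists give an increase.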 An outline of the steps: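 Fragment complementation between ER alpha (310-547) and ER beta (263-489) ligand-binding domains in HEK293T cells; signal read 24 h post-dosing by laser scanning cytometer. Gain of fluorescence relative to DMSO fitted.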
T1 sequence (P03372 whole entry, looked up, the tested form may be a part): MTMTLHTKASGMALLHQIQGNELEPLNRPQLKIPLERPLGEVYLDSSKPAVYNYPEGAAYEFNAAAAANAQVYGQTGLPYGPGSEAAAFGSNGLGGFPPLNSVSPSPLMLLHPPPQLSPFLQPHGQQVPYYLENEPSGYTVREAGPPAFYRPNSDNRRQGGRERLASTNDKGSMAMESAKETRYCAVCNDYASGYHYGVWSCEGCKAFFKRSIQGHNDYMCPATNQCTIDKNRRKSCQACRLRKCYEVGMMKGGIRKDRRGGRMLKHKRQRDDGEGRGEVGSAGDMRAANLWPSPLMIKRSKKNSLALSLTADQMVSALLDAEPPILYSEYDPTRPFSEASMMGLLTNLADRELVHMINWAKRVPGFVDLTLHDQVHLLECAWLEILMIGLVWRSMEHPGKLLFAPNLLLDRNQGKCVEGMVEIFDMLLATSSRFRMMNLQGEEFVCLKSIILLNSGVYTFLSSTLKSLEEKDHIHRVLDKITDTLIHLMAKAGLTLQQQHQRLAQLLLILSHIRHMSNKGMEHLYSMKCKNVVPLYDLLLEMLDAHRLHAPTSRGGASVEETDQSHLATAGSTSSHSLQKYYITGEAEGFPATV
T1 sequence (Q92731 whole entry, looked up, the tested form may be a part): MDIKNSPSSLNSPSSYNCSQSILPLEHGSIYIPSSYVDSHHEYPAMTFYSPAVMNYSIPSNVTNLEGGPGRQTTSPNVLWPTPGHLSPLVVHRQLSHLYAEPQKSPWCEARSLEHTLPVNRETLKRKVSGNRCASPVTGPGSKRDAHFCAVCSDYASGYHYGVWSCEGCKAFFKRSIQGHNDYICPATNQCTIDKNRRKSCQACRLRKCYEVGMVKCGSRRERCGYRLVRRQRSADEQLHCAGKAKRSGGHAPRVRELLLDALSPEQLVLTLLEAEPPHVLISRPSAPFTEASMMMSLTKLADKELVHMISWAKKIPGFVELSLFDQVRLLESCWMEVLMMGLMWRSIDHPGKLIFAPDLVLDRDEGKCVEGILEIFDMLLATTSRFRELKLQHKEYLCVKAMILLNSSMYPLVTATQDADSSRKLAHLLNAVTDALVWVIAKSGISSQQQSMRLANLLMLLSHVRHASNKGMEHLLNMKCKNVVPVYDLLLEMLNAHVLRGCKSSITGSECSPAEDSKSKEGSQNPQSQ

Assay [7] concerns the target Estrogen receptor (Homo sapiens) (UniProt P03372). The assay can be described thus: OT_ER_ERaERa_0480: Odyssey Thera (OT) 8-hour HEK293T Protein-Complementation Assay for Estrogen Receptor-alpha/-alpha Homodimer (AID 2283351).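 Note: rise in fluorescence from reassembled reporter fragments on ERα LBD homodimer in nucleus or whole cell.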 The method, boiled down: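 HEK293T cells stably expressing a PCA pair of ER alpha LBD (residues 310-547) were dosed for 8 hours. The gain in fluorescence intensity, nuclear for agonists and whole-cell for antagonists, was measured by laser scanning cytometry against DMSO vehicle.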

The target of assay [8] is T1, Estrogen receptor (Homo sapiens) + Estrogen receptor beta (Homo sapiens). Briefly: OT_ER_ERaERb_0480: Odyssey Thera (OT) 8-hour HEK293T Protein-Complementation Assay for Estrogen Receptor-alpha/-beta Heterodimer (AID 2283352). The method, boiled down:
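Fluorescence increase from reconstituted reporter fragments, quantified by laser scanning cytometer, reflects ER-alpha/ER-beta heterodimer formation in human HEK293T cells. Exposure 8 h; positive-direction fitting against DMSO vehicle.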

Assay [9] has as its target Bile acid receptor (Homo sapiens) (UniProt Q96RI1). The assay can be described thus: NVS_NR_hFXR_Antagonist: NovaScreen (NVS) Nuclear Receptor Binding Assay for human Farnesoid X Receptor Antagonism (FXR) (AID 2283350). The method, boiled down: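 Antagonist-format time-resolved FRET binding assay with extracted human receptor protein, read 1 hour after compound addition. Compounds first screened at 25 uM in duplicate, then actives tested in concentration series, with loss of signal relative to DMSO.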

The target in assay [10] is rat Mineralocorticoid Receptor (MR), Nr3c2 (gene 25672) (UniProt P22199). The assay can be described thus: NVS_NR_rMR: NovaScreen (NVS) Nuclear Receptor Binding Assay for rat Mineralocorticoid Receptor (MR) (AID 2283355). An outline of the steps: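 Single-concentration duplicate screen (25 uM) of radioligand binding in adrenalectomized rat brain supernatant; scintillation detection 24 h after dosing. Positive and negative controls ran on each plate, and confirmed actives went to concentration-response.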
rat Mineralocorticoid Receptor (MR), Nr3c2 (gene 25672), sequence (P22199 whole entry, looked up): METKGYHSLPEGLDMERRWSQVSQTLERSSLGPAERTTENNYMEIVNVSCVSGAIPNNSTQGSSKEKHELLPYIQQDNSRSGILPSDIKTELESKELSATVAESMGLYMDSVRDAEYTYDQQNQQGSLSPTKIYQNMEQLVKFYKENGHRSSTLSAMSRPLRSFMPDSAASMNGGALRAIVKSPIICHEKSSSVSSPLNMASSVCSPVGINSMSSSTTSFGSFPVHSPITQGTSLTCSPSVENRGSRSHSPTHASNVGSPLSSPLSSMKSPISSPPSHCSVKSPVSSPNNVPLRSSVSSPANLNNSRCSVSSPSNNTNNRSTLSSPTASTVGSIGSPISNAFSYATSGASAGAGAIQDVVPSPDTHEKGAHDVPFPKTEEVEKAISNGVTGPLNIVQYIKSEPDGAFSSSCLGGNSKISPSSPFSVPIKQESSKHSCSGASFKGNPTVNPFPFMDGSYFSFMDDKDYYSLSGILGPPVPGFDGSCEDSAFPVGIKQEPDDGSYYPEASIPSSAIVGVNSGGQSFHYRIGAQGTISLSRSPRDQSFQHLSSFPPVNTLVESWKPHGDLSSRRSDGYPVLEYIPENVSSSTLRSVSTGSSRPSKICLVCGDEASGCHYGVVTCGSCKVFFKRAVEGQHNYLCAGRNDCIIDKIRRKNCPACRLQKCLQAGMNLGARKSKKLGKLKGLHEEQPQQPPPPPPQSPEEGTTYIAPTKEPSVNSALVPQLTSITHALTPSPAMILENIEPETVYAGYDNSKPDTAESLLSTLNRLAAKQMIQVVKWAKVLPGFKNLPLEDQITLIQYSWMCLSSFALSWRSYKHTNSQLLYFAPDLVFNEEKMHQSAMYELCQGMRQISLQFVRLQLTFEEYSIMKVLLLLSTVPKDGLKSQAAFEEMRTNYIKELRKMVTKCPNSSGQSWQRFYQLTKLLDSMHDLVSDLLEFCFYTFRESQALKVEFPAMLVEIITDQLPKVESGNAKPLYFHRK

Androgen Receptor/SRC-1 Co-activator, AR (gene 367), sequence (P10275 whole entry, looked up): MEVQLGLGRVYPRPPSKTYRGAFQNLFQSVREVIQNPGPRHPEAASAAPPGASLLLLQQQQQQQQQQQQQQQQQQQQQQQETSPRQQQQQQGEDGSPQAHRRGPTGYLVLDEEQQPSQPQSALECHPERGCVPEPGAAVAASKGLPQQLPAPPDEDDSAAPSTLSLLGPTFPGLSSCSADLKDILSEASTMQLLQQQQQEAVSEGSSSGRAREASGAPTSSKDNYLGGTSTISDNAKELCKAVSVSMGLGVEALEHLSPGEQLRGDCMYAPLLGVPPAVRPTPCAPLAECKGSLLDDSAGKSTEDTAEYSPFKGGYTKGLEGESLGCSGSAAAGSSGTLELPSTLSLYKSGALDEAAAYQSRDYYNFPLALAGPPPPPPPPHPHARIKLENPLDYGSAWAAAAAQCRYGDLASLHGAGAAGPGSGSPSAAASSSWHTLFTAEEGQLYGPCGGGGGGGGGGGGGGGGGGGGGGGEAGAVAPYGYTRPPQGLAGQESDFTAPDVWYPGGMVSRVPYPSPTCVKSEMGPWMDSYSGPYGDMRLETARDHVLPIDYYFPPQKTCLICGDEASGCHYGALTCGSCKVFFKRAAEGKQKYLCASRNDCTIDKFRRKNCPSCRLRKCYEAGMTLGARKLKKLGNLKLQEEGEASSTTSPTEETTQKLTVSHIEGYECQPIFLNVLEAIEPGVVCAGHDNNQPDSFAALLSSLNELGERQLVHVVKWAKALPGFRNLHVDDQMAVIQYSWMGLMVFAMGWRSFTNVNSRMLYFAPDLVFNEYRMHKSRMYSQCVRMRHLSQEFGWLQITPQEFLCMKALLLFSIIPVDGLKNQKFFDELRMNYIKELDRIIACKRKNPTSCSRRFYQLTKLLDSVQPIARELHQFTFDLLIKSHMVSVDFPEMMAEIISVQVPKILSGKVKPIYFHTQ
Estrogen receptor (Homo sapiens), sequence (P03372 whole entry, looked up, the tested form may be a part): as the sequence (P03372 whole entry, looked up, the tested form may be a part) above
Bile acid receptor (Homo sapiens), sequence (Q96RI1 whole entry, looked up): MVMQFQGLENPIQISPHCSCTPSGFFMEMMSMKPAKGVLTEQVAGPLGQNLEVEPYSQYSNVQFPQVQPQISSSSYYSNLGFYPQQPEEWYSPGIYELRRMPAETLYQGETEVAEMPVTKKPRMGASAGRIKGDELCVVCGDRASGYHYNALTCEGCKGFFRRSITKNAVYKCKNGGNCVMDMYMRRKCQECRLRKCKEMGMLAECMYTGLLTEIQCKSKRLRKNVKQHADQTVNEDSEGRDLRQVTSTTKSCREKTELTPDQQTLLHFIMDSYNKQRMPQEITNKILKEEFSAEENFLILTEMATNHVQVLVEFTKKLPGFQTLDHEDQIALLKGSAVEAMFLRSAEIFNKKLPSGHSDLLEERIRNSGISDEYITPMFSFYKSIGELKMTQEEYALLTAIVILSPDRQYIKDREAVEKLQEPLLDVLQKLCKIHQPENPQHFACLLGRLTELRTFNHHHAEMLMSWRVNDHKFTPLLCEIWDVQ

Turning to `ClC1=C(Cl)C2(Cl)C3C(Cl)C(Cl)CC3C1(Cl)C2(Cl)Cl` (centres undefined), the result in assay [1], in assay [2], in assay [3] and in assay [6] was inactive. Moreover, the AC50 in assay [4] was 38.1 µM (active); in assay [5] it was 48.4 µM (active).
Take `O=S(=O)(c1ccc(O)cc1)c1ccc(O)cc1`: the AC50 in assay [2] is 4.77 µM (active); in assay [3] it was 46.8 µM (active); in assay [7], 36.7 µM (active); in assay [6], 29.2 µM (active).
`CC1(C)CN=C(NN=C(/C=C/c2ccc(C(F)(F)F)cc2)/C=C/c2ccc(C(F)(F)F)cc2)NC1`: the figures for the AC50 in assay [2], in assay [4] and in [5] were 8.61 µM (active), 12.7 µM (active) and 44 µM (active), respectively. Further, the molecule was called inactive in assay [3], in assay [7], in [8] and in assay [6].
As for `CCCCCCCc1ccc(O)cc1`, the AC50 in assay [2] is 18.8 µM (active); in [3], 24.5 µM (active) and 23.2 µM (active); in assay [7], 26.1 µM (active) and 23.4 µM (active) and 23.6 µM (active); in assay [4] it was 72 µM (active) and 72.7 µM (active) and 73.8 µM (active); in assay [5], 74.4 µM (active) and 73.3 µM (active); in assay [6], 15.3 µM (active) and 11.3 µM (active). In addition, the molecule was called inactive in assay [2], in [3], in assay [7], in assay [4], in assay [5] and in [6].
Turning to `CCCCc1ccc(O)cc1`, in [2], the molecule was classed as inactive. Besides, the AC50 in assay [3] was 41.4 µM (active); in assay [7] it was 19.7 µM (active); in assay [6], 31.4 µM (active).
For the molecule `CCC1(c2ccccc2)C(=O)N=C(O)NC1=O` (centres undefined), the result in [3] was inactive.
Turning to `CC(Cl)(Cl)C(=O)O`, the result in assay [2], in [3], in assay [7] and in assay [6] was inactive.
Take `CC(C)Nc1ccc(Nc2ccccc2)cc1`: in assay [2], the outcome was inactive.
As to `O=P1(N(CCCl)CCCl)NCCCO1` (centres undefined), in assay [2], the AC50 was 15.7 µM (active). Also, the molecule was called inactive in assay [2], in [3], in assay [7] and in assay [6].
`CCCCN(CCCC)N=O`: the outcome in assay [3], in assay [9] and in assay [6] was inactive.
As for `OCC1CO1` (centres undefined), the molecule was classed as inactive in [3] and in assay [7].
Regarding `[N-]=[N+]=[N-]`, the molecule was called inactive in assay [2], in [3], in [7] and in [4].
Turning to `CCCCN(CCCC)SN(C)C(=O)Oc1cccc2c1OC(C)(C)C2`, the molecule was classed as inactive in [2], in assay [3], in [7] and in [6].
Regarding `CCCCN(CC)C(=O)SCCC`, the AC50 in [2] is 3.02 µM (active). In addition, the outcome in assay [3], in assay [7], in assay [4] and in assay [6] was inactive.
As to `CCOC(=O)c1ccccc1N`, the molecule was called inactive in [3], in assay [7] and in assay [6].
Regarding `Cc1ccc([N+](=O)[O-])cc1C`, the molecule was classed as inactive in [3] and in assay [6].
In the case of `CCOP(=S)(OCC)SCSCC`, the outcome in assay [3], in assay [7] and in assay [6] was inactive.
As for `CCN(CC)c1ccccc1`, the molecule was called inactive in [3], in assay [7], in [4], in assay [5] and in assay [6].
Consider `CCCCC(CC)COP(=O)(Oc1ccccc1)Oc1ccccc1` (centres undefined), for which the result in assay [3], in assay [7], in [4] and in assay [5] was inactive. For the same molecule, in assay [6], the AC50 was 50 µM (active).
Consider `CSC(C)(C)C=NO`, for which the outcome in assay [3] and in assay [7] was inactive. For the same molecule, the AC50 in [10] was 4.44 µM (active).
Consider `O=NN1CCCC1`, for which the AC50 in assay [3] was 12.1 µM (active). Further, the result in assay [7] and in assay [6] was inactive.
With `CCOP(=S)(Oc1ccc([N+](=O)[O-])cc1)c1ccccc1` (centres undefined), in [3], the molecule was called inactive. Further, the values for the AC50 in assay [7] and in assay [6] were 14.8 µM (active) and 14.1 µM (active), respectively.
Turning to `c1cc2c3c(cccc3c1)CC2`, the molecule was called inactive in assay [3], in assay [7], in assay [4] and in assay [6].
Regarding `COC(N)=O`, the molecule was classed as inactive in [3], in assay [7] and in assay [6].
Regarding `O=P(Oc1ccccc1)(Oc1ccccc1)Oc1ccccc1`, the figures for the AC50 in [3], in [7] and in assay [6] were 12.4 µM (active), 12.1 µM (active) and 12.4 µM (active), respectively.
`O=S1(=O)OCC2C(CO1)C1(Cl)C(Cl)=C(Cl)C2(Cl)C1(Cl)Cl` (centres undefined): the molecule was classed as inactive in assay [3] and in [7]. Besides, in assay [6], the AC50 is 86.8 µM (active).
`c1nc[nH]n1`: the result in assay [3], in assay [7] and in assay [6] was inactive.
On to `O=C(CBr)OCc1ccccc1`, for which the molecule was called inactive in assay [3], in assay [7] and in assay [6].
Take `CCOS(=O)(=O)OCC`: the molecule was classed as inactive in assay [3], in assay [7] and in assay [6].
For `O=C(O)C(Cl)Cl`, the outcome in assay [3] and in [7] was inactive.
Regarding `CCOP(=S)(NC(C)C)Oc1ccccc1C(=O)OC(C)C` (centres undefined), in assay [10], the result was inactive.
Regarding `Cc1ccc(N)cc1N`, the result in assay [3], in assay [7] and in assay [6] was inactive.
For the molecule `Nc1cc2c3c(c1)C(c1ccccc1)=N[C@@H](NC(=O)c1cccnc1)C(=O)N3CC2`, the result in assay [3], in assay [7] and in [6] was inactive.
For `O=[N+]([O-])c1ccccc1`, the molecule was classed as inactive in [3], in assay [7] and in assay [6].
Regarding `Nc1ccc2ccccc2c1`, the outcome in assay [3], in assay [7] and in [6] was inactive.
On to `O=C(O)CF`, for which the molecule was classed as inactive in assay [3], in assay [7] and in [6].
As to `c1ccc2c(c1)Nc1ccccc1S2`, the molecule was called inactive in assay [3], in [7] and in assay [6].
As to `Nc1ccc(Cl)cc1`, the molecule was classed as inactive in [3] and in assay [7].
As for `Cc1ccc(O)cc1C`, the molecule was classed as inactive in assay [3], in assay [7] and in assay [6].
Consider `CCCCC(CC)COC(=O)c1c(Br)c(Br)c(Br)c(Br)c1C(=O)OCC(CC)CCCC` (centres undefined), for which the molecule was called inactive in assay [3], in [7] and in [6].
As to `FC(F)(F)c1ccc(Cl)cc1`, the result in assay [7] and in [6] was inactive.
Regarding `CCOc1ccc(C(C)(C)COCc2cccc(Oc3ccccc3)c2)cc1`, the result in assay [3] and in assay [6] was inactive.
For `O=[N+]([O-])c1ccc(Cl)c(Cl)c1`, the outcome in assay [3] and in assay [7] was inactive.
`CCCCOCCOP(=O)(OCCOCCCC)OCCOCCCC`: the outcome in [3], in assay [7] and in [6] was inactive.
Take `CC(C)(C)N(NC(=O)c1ccc(Cl)cc1)C(=O)c1ccccc1`: the molecule was classed as inactive in assay [3], in assay [4], in assay [5] and in assay [6].
Turning to `O=C(O)C1C(C(=O)O)C2(Cl)C(Cl)=C(Cl)C1(Cl)C2(Cl)Cl` (centres undefined), the molecule was called inactive in assay [3], in [7] and in assay [6].
With `CC(Cc1ccc(OCC(=O)O)cc1)NCC(O)c1csc(C(F)(F)F)n1` (centres undefined), the call in assay [3], in [7] and in assay [6] was inactive.
`CCNc1nc(Cl)nc(NC(C)(C)C)n1`: the result in [3], in assay [7], in assay [4], in [5] and in assay [6] was inactive.
